{
  "source": "the supplement of paper PMC9135407",
  "tested_on": "primary human hepatic stellate cells (donor 1)",
  "assay": "scaled lipid accumulation score (0 = DMSO-like, 1 = nortriptyline-like); higher = stronger HSC inactivation (lipid re-accumulation), active = hit call of the paper",
  "conditions": "48 h",
  "key": {"[1]": {"conditions": "library stock concentration: 3.33 mM"}, "[2]": {"conditions": "library stock concentration: 10 mM"}, "[3]": {"conditions": "library stock concentration: 1 mM"}, "[4]": {"conditions": "library stock concentration: 400 uM"}, "[5]": {"conditions": "library stock concentration: 2 mM"}, "[6]": {"conditions": "library stock concentration: 80 uM"}},
  "note": "Values joined by “and” are separate entries in the source; they are usually repeats but may differ in a detail not shown here. Identical values can stand only once. Hit rate of the full screen: of about 5,800 compounds, about 620 (11%) showed activity. Only a selection was taken, and actives are over-represented in it overall. A number with no mark means an inactive call.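 How the source made its calls: active = score above a cut-off or among the top three wells of a plate; in these data no inactive exceeds 0.85.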",
  "data": [
    {"molecule": "Cc1cc(CS(=O)(=O)c2ccccc2)cc(OCc2ccc(CN3CCC[C@@H]3CO)cc2)c1", "note": "[listing 1 of 2 here]", "values": [
      {"measurement": "scaled lipid accumulation score", "setting": "[1]", "result": "≤ -0.009"}
    ]},
    {"molecule": "Cc1cc(CS(=O)(=O)c2ccccc2)cc(OCc2ccc(CN3CCC[C@@H]3CO)cc2)c1", "note": "[listing 2 of 2 here]", "values": [
      {"measurement": "scaled lipid accumulation score", "setting": "[2]", "result": "1.03 (active)"}
    ]},
    {"molecule": "CCCCC[C@H](O)/C=C/[C@@H]1[C@@H](CCCCCCC(=O)O)[C@H](O)C[C@H]1O", "note": "[Prostaglandin F1.beta.]", "values": [
      {"measurement": "scaled lipid accumulation score", "setting": "[3]", "result": "≤ 0"}
    ]},
    {"molecule": "COc1ccc2c3n(c(=NC(=O)c4cccnc4)nc2c1OC)CCN3", "values": [
      {"measurement": "scaled lipid accumulation score", "setting": "[4]", "result": "≤ -0.005"},
      {"measurement": "scaled lipid accumulation score", "setting": "[5]", "result": "≤ -0.005"},
      {"measurement": "scaled lipid accumulation score", "setting": "[2]", "result": "≤ -0.005"}
    ]},
    {"molecule": "CCCCC[C@H](O)/C=C/[C@H]1CC[C@@H](O)[C@@H]1C/C=C\\CCCC(=O)O", "note": "[11-deoxy Prostaglandin F2.beta.]", "values": [
      {"measurement": "scaled lipid accumulation score", "setting": "[3]", "result": "≤ 0"}
    ]},
    {"molecule": "CCCCCCCCCCC1=C(C)C(=O)C(OC)=C(OC)C1=O", "note": "[Decylubiquinone]", "values": [
      {"measurement": "scaled lipid accumulation score", "setting": "library stock concentration: 15.5 mM", "result": "≤ -0.021"}
    ]},
    {"molecule": "CCC1(C)OC(=O)N(C)C1=O", "note": "(stereo not given)", "values": [
      {"measurement": "scaled lipid accumulation score", "setting": "[2]", "result": "≤ 0"}
    ]},
    {"molecule": "CCN1CCN(Cc2ccc(Nc3ncc(F)c(-c4cc(F)c5nc(C)n(C(C)C)c5c4)n3)nc2)CC1", "note": "[Abemaciclib] [listing 1 of 2 here]", "values": [
      {"measurement": "scaled lipid accumulation score", "setting": "[5]", "result": "0.882 (active)"}
    ]},
    {"molecule": "CCN1CCN(Cc2ccc(Nc3ncc(F)c(-c4cc(F)c5nc(C)n(C(C)C)c5c4)n3)nc2)CC1", "note": "[Abemaciclib] [listing 2 of 2 here]", "values": [
      {"measurement": "scaled lipid accumulation score", "setting": "[6]", "result": 0.332},
      {"measurement": "scaled lipid accumulation score", "setting": "[4]", "result": 0.55},
      {"measurement": "scaled lipid accumulation score", "setting": "[2]", "result": 0.691}
    ]},
    {"molecule": "CCN1CCN(Cc2ccc(Nc3ncc(F)c(-c4cc(F)c5nc(C)n(C(C)C)c5c4)n3)nc2)CC1.CS(=O)(=O)O", "values": [
      {"measurement": "scaled lipid accumulation score", "setting": "[1]", "result": "0.963 (active)"},
      {"measurement": "scaled lipid accumulation score", "setting": "[2]", "result": "0.943 (active)"}
    ]},
    {"molecule": "CC(=O)N[C@@H](CSC/C=C(\\C)CCC=C(C)C)C(=O)O", "note": "[N-Acetyl-S-geranyl-L-cysteine]", "values": [
      {"measurement": "scaled lipid accumulation score", "setting": "[3]", "result": "≤ -0.021"}
    ]},
    {"molecule": "CCC(=O)O[C@H]1CC[C@H]2[C@@H]3CCc4cc(O)ccc4[C@H]3CC[C@]12C", "note": "[Estradiol propionate]", "values": [
      {"measurement": "scaled lipid accumulation score", "setting": "library stock concentration: 6.1 mM", "result": 0.254},
      {"measurement": "scaled lipid accumulation score", "setting": "[2]", "result": 0.443}
    ]},
    {"molecule": "O=C1OC2(c3ccc(O)cc3Oc3cc(OS(=O)(=O)c4c(F)c(F)c(F)c(F)c4F)ccc32)c2ccccc21", "note": "(stereo not given) [Pentafluorobenzenesulfonyl fluorescein]", "values": [
      {"measurement": "scaled lipid accumulation score", "setting": "[3]", "result": "≤ 0"}
    ]},
    {"molecule": "CO[C@H]1C[C@@H]2CC[C@@H](C)[C@@](O)(O2)C(=O)C(=O)N2CCCC[C@H]2C(=O)O[C@H]([C@H](C)C[C@@H]2CC[C@@H](OC(=O)C(C)(CO)CO)[C@H](OC)C2)CC(=O)[C@H](C)/C=C(\\C)[C@@H](O)[C@@H](OC)C(=O)[C@H](C)C[C@H](C)/C=C/C=C/C=C/1C", "values": [
      {"measurement": "scaled lipid accumulation score", "setting": "[1]", "result": 0.032},
      {"measurement": "scaled lipid accumulation score", "setting": "[2]", "result": 0.094}
    ]},
    {"molecule": "CN1CCN(C2CCN(C(=O)Nc3cc(Oc4ccc(NC(=O)C5(C(=O)Nc6ccc(F)cc6)CC5)c(F)c4)ccn3)CC2)CC1", "note": "[Golvatinib (E7050)] [listing 1 of 2 here]", "values": [
      {"measurement": "scaled lipid accumulation score", "setting": "[1]", "result": "0.979 (active)"}
    ]},
    {"molecule": "CN1CCN(C2CCN(C(=O)Nc3cc(Oc4ccc(NC(=O)C5(C(=O)Nc6ccc(F)cc6)CC5)c(F)c4)ccn3)CC2)CC1", "note": "[Golvatinib (E7050)] [listing 2 of 2 here]", "values": [
      {"measurement": "scaled lipid accumulation score", "setting": "[2]", "result": 0.429}
    ]},
    {"molecule": "CC/C=C\\C/C=C\\C/C=C\\C/C=C\\C/C=C\\C/C=C\\CCC(=O)NCCO", "note": "[Docosahexaenoyl Ethanolamide]", "values": [
      {"measurement": "scaled lipid accumulation score", "setting": "[3]", "result": 0.03}
    ]},
    {"molecule": "COc1cc(N2CCC(N3CCN(C)CC3)CC2)ccc1Nc1ncnc(Nc2ccccc2S(=O)(=O)C(C)C)n1", "values": [
      {"measurement": "scaled lipid accumulation score", "setting": "[6]", "result": "≤ 0"},
      {"measurement": "scaled lipid accumulation score", "setting": "[4]", "result": 0.045},
      {"measurement": "scaled lipid accumulation score", "setting": "[5]", "result": 0.433},
      {"measurement": "scaled lipid accumulation score", "setting": "[2]", "result": 0.819}
    ]},
    {"molecule": "COc1cc(OC2CCN(C)CC2)ccc1Nc1ncc2c(n1)n(C1CCCC1)c(=O)n2C", "note": "[listing 1 of 2 here]", "values": [
      {"measurement": "scaled lipid accumulation score", "setting": "[1]", "result": 0.441}
    ]},
    {"molecule": "COc1cc(OC2CCN(C)CC2)ccc1Nc1ncc2c(n1)n(C1CCCC1)c(=O)n2C", "note": "[listing 2 of 2 here]", "values": [
      {"measurement": "scaled lipid accumulation score", "setting": "[2]", "result": "1.06 (active)"}
    ]},
    {"molecule": "C[C@H](C(=O)O)c1ccc(-c2ccccc2)c(F)c1", "note": "[(S)-Flurbiprofen]", "values": [
      {"measurement": "scaled lipid accumulation score", "setting": "[3]", "result": 0.003}
    ]},
    {"molecule": "O=c1cc(N2CCOCC2)oc2c1ccc1ccccc12", "note": "[DNA-PK Inhibitor II]", "values": [
      {"measurement": "scaled lipid accumulation score", "setting": "[1]", "result": "≤ 0"}
    ]},
    {"molecule": "COc1ccc(-c2nc(N3CCOCC3)c3sc(CN(C)c4ncc(C(=O)NO)cn4)cc3n2)cn1", "values": [
      {"measurement": "scaled lipid accumulation score", "setting": "[6]", "result": 0.745},
      {"measurement": "scaled lipid accumulation score", "setting": "[4]", "result": 0.648},
      {"measurement": "scaled lipid accumulation score", "setting": "[5]", "result": 0.67},
      {"measurement": "scaled lipid accumulation score", "setting": "[1]", "result": 0.439},
      {"measurement": "scaled lipid accumulation score", "setting": "[2]", "result": "0.447 and 0.588"}
    ]},
    {"molecule": "Nc1ccc(C(=O)Nc2cccc(-c3nc(N4CCOCC4)c4oc5ncccc5c4n3)c2)cn1", "note": "[listing 1 of 3 here]", "values": [
      {"measurement": "scaled lipid accumulation score", "setting": "[2]", "result": "0.995 (active)"}
    ]},
    {"molecule": "Cl.Nc1ccc(C(=O)Nc2cccc(-c3nc(N4CCOCC4)c4oc5ncccc5c4n3)c2)cn1", "values": [
      {"measurement": "scaled lipid accumulation score", "setting": "[5]", "result": "1.74 (active)"},
      {"measurement": "scaled lipid accumulation score", "setting": "[2]", "result": "1.25 (active)"}
    ]},
    {"molecule": "Nc1ccc(C(=O)Nc2cccc(-c3nc(N4CCOCC4)c4oc5ncccc5c4n3)c2)cn1", "note": "[listing 2 of 3 here]", "values": [
      {"measurement": "scaled lipid accumulation score", "setting": "[2]", "result": "0.915 (active)"}
    ]},
    {"molecule": "Oc1cccc(-c2nc(N3CCOCC3)c3oc4ncccc4c3n2)c1", "note": "[listing 1 of 2 here]", "values": [
      {"measurement": "scaled lipid accumulation score", "setting": "[6]", "result": 0.118},
      {"measurement": "scaled lipid accumulation score", "setting": "[4]", "result": "0.051 and ≤ -0.005"},
      {"measurement": "scaled lipid accumulation score", "setting": "[3]", "result": "≤ 0"},
      {"measurement": "scaled lipid accumulation score", "setting": "[5]", "result": "≤ -0.009 and ≤ -0.005"},
      {"measurement": "scaled lipid accumulation score", "setting": "[1]", "result": "0.203 and 0.016"},
      {"measurement": "scaled lipid accumulation score", "setting": "[2]", "result": "0.796 and 0.279"}
    ]},
    {"molecule": "CC(C)(O)c1cc2nc(-c3cnc(N)nc3)nc(N3CCOCC3)c2s1", "values": [
      {"measurement": "scaled lipid accumulation score", "setting": "[4]", "result": "≤ -0.005"},
      {"measurement": "scaled lipid accumulation score", "setting": "[5]", "result": "≤ -0.005"},
      {"measurement": "scaled lipid accumulation score", "setting": "[2]", "result": 0.006}
    ]},
    {"molecule": "Oc1cccc(-c2nc(N3CCOCC3)c3oc4ncccc4c3n2)c1", "note": "[listing 2 of 2 here]", "values": [
      {"measurement": "scaled lipid accumulation score", "setting": "[2]", "result": "0.923 (active)"}
    ]},
    {"molecule": "Cc1c(CN2CCN(C(=O)[C@H](C)O)CC2)sc2c(N3CCOCC3)nc(-c3cnc(N)nc3)nc12", "values": [
      {"measurement": "scaled lipid accumulation score", "setting": "[6]", "result": 0.079},
      {"measurement": "scaled lipid accumulation score", "setting": "[4]", "result": "≤ -0.015"},
      {"measurement": "scaled lipid accumulation score", "setting": "[5]", "result": "≤ -0.016"},
      {"measurement": "scaled lipid accumulation score", "setting": "[1]", "result": "≤ 0"},
      {"measurement": "scaled lipid accumulation score", "setting": "[2]", "result": "≤ 0 and ≤ -0.016"}
    ]},
    {"molecule": "O=c1cc(N2CCOCC2)oc2c1ccc1ccccc12", "values": [
      {"measurement": "scaled lipid accumulation score", "setting": "[6]", "result": "≤ 0"},
      {"measurement": "scaled lipid accumulation score", "setting": "[4]", "result": "≤ 0"},
      {"measurement": "scaled lipid accumulation score", "setting": "[5]", "result": "≤ 0"},
      {"measurement": "scaled lipid accumulation score", "setting": "[2]", "result": "≤ 0 and 0.033"}
    ]},
    {"molecule": "Oc1cccc(-c2nc(N3CCOCC3)c3sccc3n2)c1", "note": "[PI3-Kinase .alpha. Inhibitor 2]", "values": [
      {"measurement": "scaled lipid accumulation score", "setting": "[3]", "result": "≤ 0"}
    ]},
    {"molecule": "Nc1ccc(C(=O)Nc2cccc(-c3nc(N4CCOCC4)c4oc5ncccc5c4n3)c2)cn1", "note": "[listing 3 of 3 here]", "values": [
      {"measurement": "scaled lipid accumulation score", "setting": "[6]", "result": "≤ -0.009"},
      {"measurement": "scaled lipid accumulation score", "setting": "[4]", "result": "0.031 and ≤ -0.005"},
      {"measurement": "scaled lipid accumulation score", "setting": "[5]", "result": 0.229},
      {"measurement": "scaled lipid accumulation score", "setting": "[1]", "result": 0.647}
    ]}
  ]
}
